Targets with a hit are over-represented here; the source holds about 7,900 in all. About 0.6% of all pairs of compound and target were hits.
Experiments:
Assay in all cases: log2 fold change, soluble protein after heating vs DMSO (PISA); higher = thermal stabilisation; K562 cells, 10 uM, 30 min; active = over 0.2 and 3.5 SD of the protein, either way, in both replicates (recomputed)
erlotinib = compound: C#Cc1cccc(Nc2ncnc3cc(OCCOC)c(OCCOC)cc23)c1 [erlotinib]
Outline: (§1)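 Quantification of soluble protein used TMTpro 16plex LC-MS/MS, with channel sums equalised. Samples were the supernatant after 21,000xg for 90 min of pooled aliquots from K562 cells (2×10^6 cells/mL) treated with 10 μM compound for 30 min, heated for 3 min over 48°C-58°C, and extracted in PBS with 0.5% NP-40 at 4°C. Values, from duplicates, describe thermal stability against control samples on a log2 fold-change scale.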

[1] = compound: C/C(=N\NC(=O)C1=CC(=CC=C1)S(=O)(=O)N2CCOCC2)/C3=C(C=CC(=C3)Cl)O
Outline: as §1

[2] = compound: C1=CC(=C(C=C1Cl)C2=NC3=NC=CN=C3C(=N2)NC4=CC=NC=C4)F
Outline: as §1

[3] = compound: C1=CC(=CC=C1C2=NC3=C(N2)C=C(C=C3)C(=O)N)OC4=CC=C(C=C4)Cl
Outline: as §1

[4] = compound: C1=CC2=C(C=CC(=C2)/C=C\3/C(=O)NC(=NCC4=CC=CS4)S3)N=C1
Outline: as §1

[5] = compound: C1=CC2=NC=CN=C2C=C1/C=C/3\C(=O)NC(=O)S3
Outline: as §1

[6] = compound: C1=CC=C(C=C1)C2=NC(=C(N2)C3=CC=NC=C3)C4=CC(=C(C=C4)Cl)O
Outline: as §1

[7] = compound: C1=CC=C2C(=C1)C3=NNC4=CC=CC(=C43)C2=O
Outline: as §1

[8] = compound: C1CCN(C1)C(=O)NC2=CC=CC(=C2)NC3=NC=C(C(=N3)NCCC4=CN=CN4)Br
Outline: as §1

[9] = compound: C1CN(CCC1(CC2=CC=C(C=C2)Cl)N)C3=NC=NC4=C3C=CN4
Outline: as §1

Measured: log2 fold change

SRSF11 (UniProt Q05519)
inactive: erlotinib 0.05 | [1] 0.191 | [2] 0.06 | [3] 0.054 | [4] -0.049 | [5] -0.003 | [6] -0.026 | [7] -0.003 | [8] -0.129 | [9] -0.196

SRC isoform 2 (UniProt P12931)
inactive: erlotinib -0.014 | [1] -0.034 | [2] -0.006 | [3] 0.153 | [4] 0.088 | [5] 0.022 | [6] 0.036 | [7] -0.049 | [8] -0.073 | [9] -0.025

SMG1 (UniProt Q96Q15)
inactive: erlotinib 0.012 | [1] 0.101 | [2] 0.066 | [3] -0.012 | [4] -0.029 | [5] 0 | [6] -0.088 | [7] 0.049 | [8] -0.054 | [9] 0.066

TIMM10B (UniProt Q9Y5J6)
Chain of UniProt Q9Y5J6 (Q9Y5J6 whole entry, looked up): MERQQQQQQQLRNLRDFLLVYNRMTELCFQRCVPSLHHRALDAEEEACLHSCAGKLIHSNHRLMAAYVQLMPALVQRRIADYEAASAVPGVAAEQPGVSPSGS
inactive: erlotinib 0.299 | [1] 0.135 | [2] 0.191 | [3] -0.189 | [4] 0.216 | [5] 0.048 | [6] 0.042 | [7] 0.543 | [8] -0.143 | [9] -0.051

STIM1 (UniProt Q13586)
inactive: erlotinib -0.015 | [1] 0.01 | [2] 0.043 | [3] 0.014 | [4] 0.039 | [5] -0.007 | [6] -0.025 | [7] -0.067 | [8] -0.003 | [9] 0.016

SPPL2B (UniProt Q8TCT7)
inactive: erlotinib 0.021 | [1] -0.112 | [2] -0.039 | [3] 0.044 | [4] 0.081 | [5] 0.048 | [6] 0.003 | [7] -0.072 | [8] -0.041 | [9] 0.038

SLC38A7 (UniProt Q9NVC3)
Chain of UniProt Q9NVC3 (Q9NVC3 whole entry, looked up): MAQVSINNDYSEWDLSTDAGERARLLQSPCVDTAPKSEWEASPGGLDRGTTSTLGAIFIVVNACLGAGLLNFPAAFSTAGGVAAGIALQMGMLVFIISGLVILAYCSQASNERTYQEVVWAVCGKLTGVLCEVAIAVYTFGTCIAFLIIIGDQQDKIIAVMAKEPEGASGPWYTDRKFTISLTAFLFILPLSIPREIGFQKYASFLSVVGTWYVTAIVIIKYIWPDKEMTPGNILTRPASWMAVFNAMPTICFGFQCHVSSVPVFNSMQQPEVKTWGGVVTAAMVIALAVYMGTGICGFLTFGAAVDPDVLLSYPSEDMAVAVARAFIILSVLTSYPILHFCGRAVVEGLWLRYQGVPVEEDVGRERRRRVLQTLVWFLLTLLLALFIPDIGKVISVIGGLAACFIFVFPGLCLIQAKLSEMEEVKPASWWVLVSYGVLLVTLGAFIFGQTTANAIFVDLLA
inactive: erlotinib 0.009 | [1] -0.003 | [2] 0.071 | [3] 0.058 | [4] 0.024 | [5] 0.088 | [7] 0.006 | [8] 0.011 | [9] 0.097
active: [6] 0.441

SREK1 isoform 2 (UniProt Q8WXA9)
Chain of UniProt Q8WXA9 (Q8WXA9 whole entry, looked up): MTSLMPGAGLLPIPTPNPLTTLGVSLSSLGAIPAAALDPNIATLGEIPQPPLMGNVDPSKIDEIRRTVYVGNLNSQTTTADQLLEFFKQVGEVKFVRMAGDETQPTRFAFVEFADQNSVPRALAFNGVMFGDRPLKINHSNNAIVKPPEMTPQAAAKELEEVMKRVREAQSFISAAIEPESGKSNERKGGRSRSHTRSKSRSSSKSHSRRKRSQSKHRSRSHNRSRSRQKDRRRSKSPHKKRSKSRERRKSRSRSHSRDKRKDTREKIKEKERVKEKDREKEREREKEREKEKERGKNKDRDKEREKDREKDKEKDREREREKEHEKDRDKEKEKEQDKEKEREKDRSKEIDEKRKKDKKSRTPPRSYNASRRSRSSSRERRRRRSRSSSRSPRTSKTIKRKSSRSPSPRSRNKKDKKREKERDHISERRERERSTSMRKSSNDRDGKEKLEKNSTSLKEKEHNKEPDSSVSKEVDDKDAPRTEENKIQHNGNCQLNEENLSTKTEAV
inactive: erlotinib -0.036 | [1] 0.1 | [2] -0.019 | [3] 0.12 | [4] -0.149 | [5] -0.084 | [6] 0.233 | [7] -0.096 | [8] -0.126 | [9] -0.24

SUGP1 (UniProt Q8IWZ8)
inactive: erlotinib 0.039 | [1] 0.093 | [2] -0.027 | [3] -0.029 | [4] -0.01 | [5] 0.005 | [6] 0 | [7] -0.012 | [8] -0.03 | [9] -0.001

SOAT1 (UniProt P35610)
Chain of UniProt P35610 (P35610 whole entry, looked up): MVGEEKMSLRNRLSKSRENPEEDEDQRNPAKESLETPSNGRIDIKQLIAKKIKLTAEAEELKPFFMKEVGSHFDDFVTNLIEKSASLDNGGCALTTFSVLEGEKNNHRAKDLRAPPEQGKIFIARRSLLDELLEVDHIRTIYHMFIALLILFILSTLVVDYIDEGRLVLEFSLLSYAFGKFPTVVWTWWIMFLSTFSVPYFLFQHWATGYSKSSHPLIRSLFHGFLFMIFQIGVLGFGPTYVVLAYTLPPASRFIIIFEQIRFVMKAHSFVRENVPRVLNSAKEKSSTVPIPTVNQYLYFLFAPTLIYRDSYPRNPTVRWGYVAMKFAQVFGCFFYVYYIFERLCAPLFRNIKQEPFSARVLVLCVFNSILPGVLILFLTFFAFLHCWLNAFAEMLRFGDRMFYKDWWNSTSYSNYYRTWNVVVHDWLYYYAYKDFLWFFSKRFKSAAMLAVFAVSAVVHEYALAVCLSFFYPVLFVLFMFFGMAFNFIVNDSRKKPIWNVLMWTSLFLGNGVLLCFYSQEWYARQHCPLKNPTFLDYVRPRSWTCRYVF
inactive: erlotinib 0.174 | [1] 0.099 | [2] -0.034 | [3] -0.063 | [4] 0.141 | [5] 0.063 | [6] 0.074 | [7] -0.038 | [8] 0.001 | [9] 0.026

SLC35F6 (UniProt Q8N357)
active: [6] 0.417
inactive: erlotinib 0.12 | [1] -0.078 | [2] -0.008 | [3] -0.067 | [4] -0.013 | [5] -0.047 | [7] -0.024 | [8] -0.057 | [9] 0.122

SPG11 (UniProt Q96JI7)
Chain of UniProt Q96JI7 (Q96JI7 whole entry, looked up): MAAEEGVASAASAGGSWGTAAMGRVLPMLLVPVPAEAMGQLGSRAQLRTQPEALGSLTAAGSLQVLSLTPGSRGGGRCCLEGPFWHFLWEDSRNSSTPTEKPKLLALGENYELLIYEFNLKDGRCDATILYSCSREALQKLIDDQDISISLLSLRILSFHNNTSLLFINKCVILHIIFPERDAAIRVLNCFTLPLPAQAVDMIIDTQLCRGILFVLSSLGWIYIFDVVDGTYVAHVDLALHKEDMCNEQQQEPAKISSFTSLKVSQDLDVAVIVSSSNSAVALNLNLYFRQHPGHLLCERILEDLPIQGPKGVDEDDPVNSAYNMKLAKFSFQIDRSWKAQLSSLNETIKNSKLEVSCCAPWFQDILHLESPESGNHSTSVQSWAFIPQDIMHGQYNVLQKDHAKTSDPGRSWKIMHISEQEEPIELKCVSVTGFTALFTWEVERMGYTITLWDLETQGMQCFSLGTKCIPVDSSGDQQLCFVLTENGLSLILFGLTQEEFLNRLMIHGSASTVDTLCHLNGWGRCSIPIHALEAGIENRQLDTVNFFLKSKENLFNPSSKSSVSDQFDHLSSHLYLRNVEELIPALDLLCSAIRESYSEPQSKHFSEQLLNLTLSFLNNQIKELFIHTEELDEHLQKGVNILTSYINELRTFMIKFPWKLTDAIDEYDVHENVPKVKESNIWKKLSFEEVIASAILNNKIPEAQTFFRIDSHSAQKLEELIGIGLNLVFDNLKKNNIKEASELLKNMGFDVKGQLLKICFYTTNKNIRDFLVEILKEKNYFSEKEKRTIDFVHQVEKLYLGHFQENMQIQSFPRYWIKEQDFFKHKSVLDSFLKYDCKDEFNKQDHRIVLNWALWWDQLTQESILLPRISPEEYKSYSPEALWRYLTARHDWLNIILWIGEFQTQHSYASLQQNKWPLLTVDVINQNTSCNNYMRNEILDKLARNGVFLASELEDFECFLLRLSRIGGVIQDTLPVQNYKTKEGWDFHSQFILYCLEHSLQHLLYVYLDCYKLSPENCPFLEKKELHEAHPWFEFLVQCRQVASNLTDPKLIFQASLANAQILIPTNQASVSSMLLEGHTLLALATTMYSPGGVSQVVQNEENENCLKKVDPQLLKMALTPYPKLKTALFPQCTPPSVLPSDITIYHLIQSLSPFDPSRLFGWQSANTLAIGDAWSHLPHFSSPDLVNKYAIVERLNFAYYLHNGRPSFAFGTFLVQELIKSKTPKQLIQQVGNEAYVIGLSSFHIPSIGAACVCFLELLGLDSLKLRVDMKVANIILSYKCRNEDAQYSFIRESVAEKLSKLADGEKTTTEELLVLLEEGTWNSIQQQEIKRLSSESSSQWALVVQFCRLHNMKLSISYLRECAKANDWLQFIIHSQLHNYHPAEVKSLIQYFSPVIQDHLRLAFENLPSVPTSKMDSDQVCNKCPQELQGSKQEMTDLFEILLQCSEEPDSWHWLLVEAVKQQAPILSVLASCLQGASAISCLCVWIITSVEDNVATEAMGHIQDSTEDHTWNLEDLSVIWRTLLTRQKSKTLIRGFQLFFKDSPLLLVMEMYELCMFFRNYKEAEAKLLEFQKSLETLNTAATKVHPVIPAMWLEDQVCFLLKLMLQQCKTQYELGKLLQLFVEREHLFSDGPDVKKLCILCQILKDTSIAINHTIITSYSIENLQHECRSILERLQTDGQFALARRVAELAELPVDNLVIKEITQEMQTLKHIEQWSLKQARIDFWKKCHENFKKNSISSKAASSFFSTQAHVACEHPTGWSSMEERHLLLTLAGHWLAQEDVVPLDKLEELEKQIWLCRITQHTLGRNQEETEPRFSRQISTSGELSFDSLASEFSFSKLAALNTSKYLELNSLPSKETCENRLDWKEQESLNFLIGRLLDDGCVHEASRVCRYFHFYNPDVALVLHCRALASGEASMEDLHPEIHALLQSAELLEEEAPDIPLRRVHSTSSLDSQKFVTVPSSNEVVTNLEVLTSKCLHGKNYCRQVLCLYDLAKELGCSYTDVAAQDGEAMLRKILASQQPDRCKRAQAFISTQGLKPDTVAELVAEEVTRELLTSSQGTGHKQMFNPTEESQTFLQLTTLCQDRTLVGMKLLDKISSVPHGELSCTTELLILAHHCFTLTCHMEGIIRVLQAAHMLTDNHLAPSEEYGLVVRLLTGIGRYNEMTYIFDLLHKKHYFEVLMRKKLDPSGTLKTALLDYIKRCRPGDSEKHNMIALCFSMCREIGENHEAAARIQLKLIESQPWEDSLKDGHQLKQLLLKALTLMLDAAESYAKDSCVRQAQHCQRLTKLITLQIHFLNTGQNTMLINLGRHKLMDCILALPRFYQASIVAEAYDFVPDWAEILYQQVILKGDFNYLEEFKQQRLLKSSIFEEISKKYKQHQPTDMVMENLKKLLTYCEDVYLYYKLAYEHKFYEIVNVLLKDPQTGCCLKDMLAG
inactive: erlotinib 0.586 | [1] 0.148 | [2] -0.089 | [3] -0.084 | [4] 0.128 | [5] -0.108 | [6] -0.275 | [7] -0.073 | [8] 0.405 | [9] -0.002

STK26 (UniProt Q9P289)
inactive: erlotinib 0.058 | [1] -0.014 | [2] 0.195 | [3] -0.014 | [4] -0.008 | [5] 0.124 | [6] -0.015 | [7] -0.08 | [8] 0.023 | [9] 0.02

SLC7A6OS (UniProt Q96CW6)
Chain of UniProt Q96CW6 (Q96CW6 whole entry, looked up): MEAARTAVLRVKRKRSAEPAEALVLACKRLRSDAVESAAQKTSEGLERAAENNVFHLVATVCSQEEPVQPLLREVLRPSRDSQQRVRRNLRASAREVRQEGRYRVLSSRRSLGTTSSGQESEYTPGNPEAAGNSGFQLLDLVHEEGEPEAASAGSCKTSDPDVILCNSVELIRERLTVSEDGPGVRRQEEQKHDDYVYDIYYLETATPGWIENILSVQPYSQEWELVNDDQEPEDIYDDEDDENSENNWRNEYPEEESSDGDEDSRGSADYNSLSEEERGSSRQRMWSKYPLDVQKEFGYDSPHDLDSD
inactive: erlotinib -0.015 | [1] 0.018 | [2] 0.035 | [3] -0.039 | [4] 0.007 | [5] 0.042 | [6] 0.045 | [7] -0.025 | [8] -0.015 | [9] 0.022

SLC29A3 (UniProt Q9BZD2)
Chain of UniProt Q9BZD2 (Q9BZD2 whole entry, looked up): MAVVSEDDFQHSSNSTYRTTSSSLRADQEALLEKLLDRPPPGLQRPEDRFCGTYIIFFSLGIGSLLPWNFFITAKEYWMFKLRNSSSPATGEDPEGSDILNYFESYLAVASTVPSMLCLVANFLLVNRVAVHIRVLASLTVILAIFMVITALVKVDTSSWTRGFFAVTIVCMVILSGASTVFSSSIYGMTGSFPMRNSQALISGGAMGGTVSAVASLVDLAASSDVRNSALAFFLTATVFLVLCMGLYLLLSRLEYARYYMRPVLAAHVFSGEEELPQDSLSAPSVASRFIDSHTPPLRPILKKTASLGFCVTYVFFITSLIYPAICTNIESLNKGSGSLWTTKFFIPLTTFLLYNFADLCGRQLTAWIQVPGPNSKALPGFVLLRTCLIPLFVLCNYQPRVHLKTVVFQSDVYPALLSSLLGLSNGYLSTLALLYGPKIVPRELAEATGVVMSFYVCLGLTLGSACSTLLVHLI
inactive: erlotinib 0.155 | [1] 0.024 | [2] 0.028 | [3] 0.043 | [4] 0.042 | [5] 0.098 | [6] 0.064 | [7] 0 | [8] 0.074 | [9] 0.052

Reference: the supplement of paper PMC10849652
